Test results taken from PubChem BioAssay AID1347087 (National Center for Advancing Translational Sciences (NCATS), 2019).
Inconclusive results are not listed. A number with no mark means an inactive call. Activity calls are given as the source filed them. The call rests on the fitted dose curve.

Experiment: qHTS for Inhibitors of the Functional Ribonucleoprotein Complex (vRNP) of Lassa (LASV) Arenavirus: LASV Confirmatory Screen - GLuc reporter signal
Settings: LASV minigenome vRNP, Gaussia luciferase reporter; series mostly up to 53.9 µM

**Q.** With `C=C(C)C1Cc2c(ccc3c2OC2COc4cc(OC)c(OC)cc4C2C3=O)O1` (stereo not given) as the molecule, how does the Potency read?
**A.** 0.0217 µM (active)

**Q.** With `CCc1cncnc1N1CCN(Cc2nc3ccc(C(F)(F)F)cc3[nH]2)CC1` as the molecule, how does the Potency read?
**A.** 3.95 µM (active)

**Q.** Which Potency does the source give for `C=C1CC[C@@H]2[C@](C)(CO)[C@H](O)CC[C@@]2(C)[C@@H]1/C=C/C1=CCOC1=O` here?
**A.** 21.7 µM (active)

**Q.** With `Cn1cc(-c2ccncc2)c(-c2ccc(OCc3ccc4ccccc4n3)cc2)n1` as the molecule, how does the Potency read?
**A.** 24.3 µM (active)

**Q.** With `Cc1cc(N)c2ccccc2[n+]1CCCCCCCCCC[n+]1c(C)cc(N)c2ccccc21` as the molecule, how does the Potency read?
**A.** 1.37 µM (active)

**Q.** With `Fc1ccc(CNc2ncnc3ccc(F)cc23)cc1` as the molecule, how does the Potency read?
**A.** 6.85 µM (active)

**Q.** With `Nc1ccc([N+](=O)[O-])cc1O` as the molecule, how does the Potency read?
**A.** 0.396 µM (active)

**Q.** With `CC(=O)OCC(=O)[C@@]12N=C(C)O[C@H]1C[C@H]1[C@@H]3CCC4=CC(=O)C=C[C@]4(C)[C@@H]3[C@@H](O)C[C@@]12C` as the molecule, how does the Potency read?
**A.** inactive

**Q.** Which activity, negative = inhibition does the source give for `CCCCC[C@H](O)/C=C/C=C/C/C=C\CCCC(=O)O` here?
**A.** 4.46% [at 0.666 µM]

**Q.** Which Potency does the source give for `COc1cc2c(cc1OC)CC(=O)N(CCCN(C)C[C@H]1Cc3cc(OC)c(OC)cc31)CC2` here?
**A.** inactive

**Q.** For `CO/C=C(/C(=O)OC)c1ccccc1Oc1cc(Oc2ccccc2C#N)ncn1`, which Potency is on record?
**A.** 6.27 µM (active)

**Q.** Which Potency does the source give for `Oc1cc(Cl)ccc1Oc1ccc(Cl)cc1Cl` here?
**A.** 25 µM (active)

**Q.** With `COc1ccc2c(c1OC)CN1CCc3cc4c(cc3C1C2)OCO4` (stereo not given) as the molecule, how does the Potency read?
**A.** 21.7 µM (active)

**Q.** For `CC(O)(P(=O)(O)O)P(=O)(O)O`, which Potency is on record?
**A.** inactive

**Q.** For `CC1=C(C)C(=O)C(CCCCC#CCCCC#CCO)=C(C)C1=O`, which Potency is on record?
**A.** 24.3 µM (active)
